Binding signal data for one sequence are collected here from PMC7862700, “An all-to-all approach to the identification of sequence-specific readers for epigenetic DNA modifications on cytosine”.

Holding throughout (assay): DAPPL (digital affinity profiling via proximity ligation, sequencing); 10 mM Tris-HCl pH 7.5, 50 mM NaCl, 1 mM DTT, 4% glycerol, room temperature, 30 min; GST-TFs on glutathione beads, 16-mer random dsDNA library, 0.1% formaldehyde crosslink after washing; high values mean tight binding
In one assay the target is T1, FEV (Homo sapiens, UniProt Q99581 1-238).
T1 sequence: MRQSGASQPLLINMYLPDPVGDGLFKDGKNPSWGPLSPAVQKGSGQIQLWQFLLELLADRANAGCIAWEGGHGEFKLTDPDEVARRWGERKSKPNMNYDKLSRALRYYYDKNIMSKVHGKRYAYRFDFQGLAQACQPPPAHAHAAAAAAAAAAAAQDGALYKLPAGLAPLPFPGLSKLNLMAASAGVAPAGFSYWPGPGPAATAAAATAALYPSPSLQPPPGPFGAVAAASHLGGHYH
Conditions: protein: recombinant; tags: N-terminal GST; dsDNA, one strand shown. Put shortly: (§1)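 Human transcription factors fused to GST were expressed in yeast, captured on glutathione beads, given DNA barcodes and pooled with a GST-only negative control. Pools were incubated with 200 nmole of a 16-mer random double-stranded DNA library in Tris/NaCl/DTT/glycerol buffer at room temperature for 30 min. They were then washed, crosslinked with 0.1% formaldehyde, proximity-ligated (BsaI/T4 ligase, 1 h, 37 °C), PCR-amplified and sequenced on an Illumina NextSeq500. Binding signal is each 6-mer's read frequency for a factor divided by its frequency for the GST control.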

A further assay deals with ETV5 (Homo sapiens, UniProt P41161 1-510). The conditions noted are these: protein: recombinant; tags: N-terminal GST; dsDNA, one strand shown. In outline: as §1
A further assay concerns the target HSF1 (Homo sapiens, UniProt Q00613 1-529). The conditions noted are these: protein: recombinant; tags: N-terminal GST; chain copies: 3; dsDNA, one strand shown. In outline: as §1
A further assay has as its target T2, SPIC (Homo sapiens, UniProt Q8N5J4 1-248).
T2 sequence: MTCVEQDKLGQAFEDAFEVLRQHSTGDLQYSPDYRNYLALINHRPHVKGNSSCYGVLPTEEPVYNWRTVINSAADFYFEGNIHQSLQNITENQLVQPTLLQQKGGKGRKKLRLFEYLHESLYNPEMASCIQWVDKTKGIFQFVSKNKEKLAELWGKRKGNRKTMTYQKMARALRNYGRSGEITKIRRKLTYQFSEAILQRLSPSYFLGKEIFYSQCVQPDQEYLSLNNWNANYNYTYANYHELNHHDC
Conditions: protein: recombinant; tags: N-terminal GST; dsDNA, one strand shown. Put shortly: as §1

The next assay has as its target ELF4 (Homo sapiens, UniProt Q99607 1-663). The conditions noted are these: protein: recombinant; tags: N-terminal GST; dsDNA, one strand shown. Put shortly: as §1
The next assay has as its target T3, ELK4 (Homo sapiens, UniProt P28324-2 1-405).
T3 sequence: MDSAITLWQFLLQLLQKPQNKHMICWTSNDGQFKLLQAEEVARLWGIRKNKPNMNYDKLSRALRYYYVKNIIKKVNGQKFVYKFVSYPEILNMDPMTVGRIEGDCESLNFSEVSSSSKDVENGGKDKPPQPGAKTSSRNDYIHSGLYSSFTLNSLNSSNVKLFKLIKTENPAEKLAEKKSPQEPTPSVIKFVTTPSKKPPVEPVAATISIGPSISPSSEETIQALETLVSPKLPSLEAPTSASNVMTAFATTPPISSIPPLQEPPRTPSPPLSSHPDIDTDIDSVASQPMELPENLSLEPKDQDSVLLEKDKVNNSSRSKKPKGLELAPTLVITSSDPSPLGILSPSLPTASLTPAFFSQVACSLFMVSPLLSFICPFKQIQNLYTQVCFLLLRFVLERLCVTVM
The conditions noted are these: protein: recombinant; tags: N-terminal GST; dsDNA, one strand shown. Put shortly: as §1

In another assay the target is T4, ETV2 (Homo sapiens, UniProt O00321 1-342).
T4 sequence: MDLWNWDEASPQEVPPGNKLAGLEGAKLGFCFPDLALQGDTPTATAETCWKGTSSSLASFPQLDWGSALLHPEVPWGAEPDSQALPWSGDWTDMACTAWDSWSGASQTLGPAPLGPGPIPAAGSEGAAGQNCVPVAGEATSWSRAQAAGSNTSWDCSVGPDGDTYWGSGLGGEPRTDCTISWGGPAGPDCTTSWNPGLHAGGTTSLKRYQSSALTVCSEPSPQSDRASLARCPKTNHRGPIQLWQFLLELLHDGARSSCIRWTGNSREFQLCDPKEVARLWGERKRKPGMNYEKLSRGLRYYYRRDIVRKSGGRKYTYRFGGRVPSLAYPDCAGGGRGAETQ
Conditions: protein: recombinant; tags: N-terminal GST; dsDNA, one strand shown. Put shortly:
as §1

A further assay deals with T5, ELF3 (Homo sapiens, UniProt P78545 1-371).
T5 sequence: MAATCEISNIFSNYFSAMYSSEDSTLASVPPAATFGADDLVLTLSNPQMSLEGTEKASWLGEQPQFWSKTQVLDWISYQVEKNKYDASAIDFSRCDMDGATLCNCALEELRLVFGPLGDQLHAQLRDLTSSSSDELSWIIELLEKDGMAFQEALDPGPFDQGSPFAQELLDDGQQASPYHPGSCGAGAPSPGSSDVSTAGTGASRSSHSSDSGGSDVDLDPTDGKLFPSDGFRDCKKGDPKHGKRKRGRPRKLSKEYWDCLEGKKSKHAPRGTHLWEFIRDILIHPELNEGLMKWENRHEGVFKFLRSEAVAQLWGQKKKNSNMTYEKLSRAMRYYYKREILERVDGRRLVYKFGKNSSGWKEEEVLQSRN
Conditions: protein: recombinant; tags: N-terminal GST; dsDNA, one strand shown. Put shortly:
as §1

The next assay addresses CRX (Homo sapiens, UniProt O43186 1-299). The conditions noted are these: protein: recombinant; tags: N-terminal GST; dsDNA, one strand shown. In outline: as §1
Another assay concerns the target ETV1 (Homo sapiens, UniProt P50549 1-477). Conditions: protein: recombinant; tags: N-terminal GST; dsDNA, one strand shown. Put shortly:
as §1

The next assay has as its target T6, ERF (Homo sapiens, UniProt P50548 1-548).
T6 sequence: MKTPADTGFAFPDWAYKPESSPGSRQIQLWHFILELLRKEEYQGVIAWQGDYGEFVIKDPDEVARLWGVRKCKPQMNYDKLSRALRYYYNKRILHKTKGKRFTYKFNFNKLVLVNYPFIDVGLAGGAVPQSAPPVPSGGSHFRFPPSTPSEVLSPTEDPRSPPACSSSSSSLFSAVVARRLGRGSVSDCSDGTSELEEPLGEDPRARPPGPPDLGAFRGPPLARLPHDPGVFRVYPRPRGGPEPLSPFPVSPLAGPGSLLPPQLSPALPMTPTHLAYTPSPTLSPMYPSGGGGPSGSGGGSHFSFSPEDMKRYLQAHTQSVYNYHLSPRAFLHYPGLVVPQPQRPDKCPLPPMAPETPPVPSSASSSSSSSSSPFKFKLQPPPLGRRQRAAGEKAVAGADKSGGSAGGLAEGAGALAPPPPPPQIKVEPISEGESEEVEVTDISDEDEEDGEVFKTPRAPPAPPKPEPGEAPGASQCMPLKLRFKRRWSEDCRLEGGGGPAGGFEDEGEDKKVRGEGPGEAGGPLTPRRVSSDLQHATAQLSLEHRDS
Conditions: protein: recombinant; tags: N-terminal GST; dsDNA, one strand shown. Put shortly:
as §1

In another assay the target is T7, ETV3L (Homo sapiens, UniProt Q6ZN32 1-361).
T7 sequence: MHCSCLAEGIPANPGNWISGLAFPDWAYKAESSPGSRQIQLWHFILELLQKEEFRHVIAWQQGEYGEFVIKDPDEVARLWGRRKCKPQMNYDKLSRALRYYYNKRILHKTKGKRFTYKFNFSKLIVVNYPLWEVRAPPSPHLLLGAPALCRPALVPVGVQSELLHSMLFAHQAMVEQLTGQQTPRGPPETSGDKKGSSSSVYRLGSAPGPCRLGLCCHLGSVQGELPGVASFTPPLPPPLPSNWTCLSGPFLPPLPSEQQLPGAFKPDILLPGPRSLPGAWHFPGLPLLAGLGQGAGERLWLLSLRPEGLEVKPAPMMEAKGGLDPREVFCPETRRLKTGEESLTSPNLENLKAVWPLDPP
The conditions noted are these: protein: recombinant; tags: N-terminal GST; dsDNA, one strand shown. Put shortly: as §1

The next assay concerns the target T8, ETS2 (Homo sapiens, UniProt P15036 1-469).
T8 sequence: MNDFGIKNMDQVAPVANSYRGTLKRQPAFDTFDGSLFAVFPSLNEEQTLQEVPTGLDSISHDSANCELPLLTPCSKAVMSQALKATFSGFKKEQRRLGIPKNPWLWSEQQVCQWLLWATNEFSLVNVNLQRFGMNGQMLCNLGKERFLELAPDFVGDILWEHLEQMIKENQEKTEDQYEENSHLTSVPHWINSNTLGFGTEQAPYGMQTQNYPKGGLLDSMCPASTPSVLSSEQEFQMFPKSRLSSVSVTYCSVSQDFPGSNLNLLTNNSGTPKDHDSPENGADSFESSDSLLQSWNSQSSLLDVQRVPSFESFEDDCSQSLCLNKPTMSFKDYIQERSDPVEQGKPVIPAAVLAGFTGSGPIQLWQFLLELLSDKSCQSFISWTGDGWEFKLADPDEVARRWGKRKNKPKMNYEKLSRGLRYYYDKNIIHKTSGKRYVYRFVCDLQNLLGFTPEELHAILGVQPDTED
The conditions noted are these: protein: recombinant; tags: N-terminal GST; dsDNA, one strand shown. Put shortly: as §1

The next assay deals with T9, SPDEF (Homo sapiens, UniProt O95238 1-335).
T9 sequence: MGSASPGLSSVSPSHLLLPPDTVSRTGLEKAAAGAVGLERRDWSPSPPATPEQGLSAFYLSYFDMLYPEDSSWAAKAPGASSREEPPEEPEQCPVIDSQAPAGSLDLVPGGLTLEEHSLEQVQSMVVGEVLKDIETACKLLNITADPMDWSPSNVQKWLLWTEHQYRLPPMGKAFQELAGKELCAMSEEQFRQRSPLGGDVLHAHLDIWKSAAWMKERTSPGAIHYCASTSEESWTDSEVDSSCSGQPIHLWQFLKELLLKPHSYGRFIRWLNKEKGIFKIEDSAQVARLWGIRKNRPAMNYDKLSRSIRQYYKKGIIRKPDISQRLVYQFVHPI
Conditions: protein: recombinant; tags: N-terminal GST; dsDNA, one strand shown. In outline: as §1

The next assay concerns the target T10, ETV7 (Homo sapiens, UniProt Q9Y603 1-341).
T10 sequence: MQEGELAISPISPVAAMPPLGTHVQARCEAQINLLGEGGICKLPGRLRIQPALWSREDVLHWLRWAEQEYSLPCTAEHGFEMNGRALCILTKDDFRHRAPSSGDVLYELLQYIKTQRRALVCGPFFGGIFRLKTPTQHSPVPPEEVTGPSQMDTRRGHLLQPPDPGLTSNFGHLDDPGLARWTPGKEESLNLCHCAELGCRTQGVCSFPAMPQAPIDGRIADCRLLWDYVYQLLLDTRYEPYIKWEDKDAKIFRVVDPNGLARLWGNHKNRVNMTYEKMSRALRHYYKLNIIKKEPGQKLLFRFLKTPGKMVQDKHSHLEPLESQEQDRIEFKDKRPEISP
Conditions: protein: recombinant; tags: N-terminal GST; dsDNA, one strand shown. Put shortly:
as §1

The target of a further assay is T11, ELF5 (Homo sapiens, UniProt Q9UKW6-2 1-255).
T11 sequence: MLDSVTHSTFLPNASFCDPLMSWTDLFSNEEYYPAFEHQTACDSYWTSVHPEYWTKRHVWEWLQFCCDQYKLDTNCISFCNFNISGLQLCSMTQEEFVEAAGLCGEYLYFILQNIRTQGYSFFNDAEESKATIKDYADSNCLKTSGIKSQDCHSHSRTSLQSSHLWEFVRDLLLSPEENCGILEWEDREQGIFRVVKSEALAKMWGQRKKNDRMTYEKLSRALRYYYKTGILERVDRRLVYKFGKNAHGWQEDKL
Conditions: protein: recombinant; tags: N-terminal GST; dsDNA, one strand shown. Put shortly: as §1

A further assay addresses T12, ETV3 (Homo sapiens, UniProt P41162-2 1-143).
T12 sequence: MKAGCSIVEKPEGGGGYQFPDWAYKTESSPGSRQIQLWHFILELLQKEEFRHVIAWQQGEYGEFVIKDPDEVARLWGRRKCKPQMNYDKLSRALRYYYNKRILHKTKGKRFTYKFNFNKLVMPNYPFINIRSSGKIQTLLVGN
Conditions: protein: recombinant; tags: N-terminal GST; dsDNA, one strand shown. In outline: as §1

The target of another assay is ETV6 (Homo sapiens, UniProt P41212 1-452). The conditions noted are these: protein: recombinant; tags: N-terminal GST; dsDNA, one strand shown. In outline:
as §1

ELF4, sequence (Q99607 whole entry): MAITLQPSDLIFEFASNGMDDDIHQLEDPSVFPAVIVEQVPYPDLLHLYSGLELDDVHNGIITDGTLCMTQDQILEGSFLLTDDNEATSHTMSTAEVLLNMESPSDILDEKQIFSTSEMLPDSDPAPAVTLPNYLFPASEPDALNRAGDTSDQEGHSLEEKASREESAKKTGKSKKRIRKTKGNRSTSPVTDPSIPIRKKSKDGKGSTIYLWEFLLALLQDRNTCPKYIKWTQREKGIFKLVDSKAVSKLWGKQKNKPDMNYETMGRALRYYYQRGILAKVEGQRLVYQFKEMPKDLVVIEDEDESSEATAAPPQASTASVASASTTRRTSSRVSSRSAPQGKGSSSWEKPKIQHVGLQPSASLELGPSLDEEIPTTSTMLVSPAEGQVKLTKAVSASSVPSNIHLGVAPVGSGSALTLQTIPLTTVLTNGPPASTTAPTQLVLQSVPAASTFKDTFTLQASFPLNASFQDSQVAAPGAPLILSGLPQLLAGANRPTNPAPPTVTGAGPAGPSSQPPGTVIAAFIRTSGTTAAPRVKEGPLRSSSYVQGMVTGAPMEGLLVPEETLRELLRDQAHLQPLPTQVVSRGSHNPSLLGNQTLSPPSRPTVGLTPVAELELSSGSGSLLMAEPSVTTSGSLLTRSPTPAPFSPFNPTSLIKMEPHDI
CRX, sequence (O43186 whole entry): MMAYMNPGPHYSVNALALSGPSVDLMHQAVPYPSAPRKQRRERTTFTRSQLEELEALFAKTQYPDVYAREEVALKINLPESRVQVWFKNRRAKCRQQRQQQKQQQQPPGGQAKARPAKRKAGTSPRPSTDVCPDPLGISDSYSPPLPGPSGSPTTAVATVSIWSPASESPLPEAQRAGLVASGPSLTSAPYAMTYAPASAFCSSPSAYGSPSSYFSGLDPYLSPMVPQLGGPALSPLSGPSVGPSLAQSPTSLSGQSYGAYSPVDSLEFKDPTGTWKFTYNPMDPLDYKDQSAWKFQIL
HSF1, sequence (Q00613 whole entry): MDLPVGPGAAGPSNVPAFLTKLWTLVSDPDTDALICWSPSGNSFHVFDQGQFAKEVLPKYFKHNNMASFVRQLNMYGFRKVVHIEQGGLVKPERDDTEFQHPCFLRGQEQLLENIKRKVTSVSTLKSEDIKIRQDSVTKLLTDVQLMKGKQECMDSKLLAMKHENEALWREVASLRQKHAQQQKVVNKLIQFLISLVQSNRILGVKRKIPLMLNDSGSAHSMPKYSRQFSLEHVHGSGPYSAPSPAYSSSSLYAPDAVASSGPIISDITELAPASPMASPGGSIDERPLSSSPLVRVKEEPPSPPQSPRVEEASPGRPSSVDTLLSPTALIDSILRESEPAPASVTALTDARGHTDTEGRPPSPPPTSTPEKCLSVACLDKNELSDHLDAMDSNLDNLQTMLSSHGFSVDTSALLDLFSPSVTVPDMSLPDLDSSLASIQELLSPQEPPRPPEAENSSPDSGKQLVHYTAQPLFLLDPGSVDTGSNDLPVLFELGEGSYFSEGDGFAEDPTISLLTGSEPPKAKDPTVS
ETV6, sequence (P41212 whole entry): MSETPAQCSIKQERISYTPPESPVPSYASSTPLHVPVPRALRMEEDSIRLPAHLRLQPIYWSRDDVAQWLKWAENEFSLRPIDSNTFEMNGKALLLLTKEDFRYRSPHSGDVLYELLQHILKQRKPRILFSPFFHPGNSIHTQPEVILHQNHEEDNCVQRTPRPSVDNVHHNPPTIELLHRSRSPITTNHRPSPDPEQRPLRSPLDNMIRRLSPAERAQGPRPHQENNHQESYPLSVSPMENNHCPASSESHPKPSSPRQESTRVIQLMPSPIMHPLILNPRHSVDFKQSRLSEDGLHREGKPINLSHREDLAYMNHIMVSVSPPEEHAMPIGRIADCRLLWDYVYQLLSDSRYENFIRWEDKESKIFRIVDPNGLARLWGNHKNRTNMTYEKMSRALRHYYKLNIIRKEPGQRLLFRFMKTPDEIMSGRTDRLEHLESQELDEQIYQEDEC
ETV1, sequence (P50549 whole entry): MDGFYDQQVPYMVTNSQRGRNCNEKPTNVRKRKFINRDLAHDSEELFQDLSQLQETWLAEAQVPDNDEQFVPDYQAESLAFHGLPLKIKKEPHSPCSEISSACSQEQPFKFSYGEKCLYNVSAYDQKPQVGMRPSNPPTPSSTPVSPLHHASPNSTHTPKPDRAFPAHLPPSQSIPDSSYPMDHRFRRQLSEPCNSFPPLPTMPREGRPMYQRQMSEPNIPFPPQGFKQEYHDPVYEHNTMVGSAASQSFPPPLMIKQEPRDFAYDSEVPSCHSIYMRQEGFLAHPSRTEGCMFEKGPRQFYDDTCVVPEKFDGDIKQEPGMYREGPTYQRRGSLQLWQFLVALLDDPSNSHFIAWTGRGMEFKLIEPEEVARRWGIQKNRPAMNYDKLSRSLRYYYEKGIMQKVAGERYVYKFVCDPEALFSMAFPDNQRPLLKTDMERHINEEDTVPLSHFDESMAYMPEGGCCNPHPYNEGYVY
ETV5, sequence (P41161 whole entry): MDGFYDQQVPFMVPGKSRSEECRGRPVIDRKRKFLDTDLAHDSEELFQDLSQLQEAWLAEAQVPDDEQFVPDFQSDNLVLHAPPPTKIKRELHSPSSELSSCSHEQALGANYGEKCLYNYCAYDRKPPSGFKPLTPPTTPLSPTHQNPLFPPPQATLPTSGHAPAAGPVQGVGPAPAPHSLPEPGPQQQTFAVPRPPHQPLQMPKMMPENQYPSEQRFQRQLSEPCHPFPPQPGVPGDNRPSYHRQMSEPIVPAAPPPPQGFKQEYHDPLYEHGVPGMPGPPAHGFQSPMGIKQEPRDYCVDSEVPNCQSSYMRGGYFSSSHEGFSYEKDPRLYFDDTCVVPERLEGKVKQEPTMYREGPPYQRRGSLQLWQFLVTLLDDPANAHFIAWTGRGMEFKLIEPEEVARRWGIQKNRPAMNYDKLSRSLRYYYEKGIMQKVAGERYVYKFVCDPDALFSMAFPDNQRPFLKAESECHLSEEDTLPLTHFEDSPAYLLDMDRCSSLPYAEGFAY

As for CTACTT, the binding signal in the assay with FEV is 2.08 fold enrichment (6-mer frequency, TF over GST control); with ETV5 it was 1.78 fold enrichment (6-mer frequency, TF over GST control); with HSF1 it was 1.44 fold enrichment (6-mer frequency, TF over GST control); in the assay with SPIC, 1.89 fold enrichment (6-mer frequency, TF over GST control); with ELF4, 1.82 fold enrichment (6-mer frequency, TF over GST control); in the assay with ELK4 it was 1.87 fold enrichment (6-mer frequency, TF over GST control). For the same sequence, the binding signal was 1.84 fold enrichment (6-mer frequency, TF over GST control) in the assay with ETV2; 1.89 fold enrichment (6-mer frequency, TF over GST control) in the assay with ELF3; 1.78 fold enrichment (6-mer frequency, TF over GST control) with CRX; 1.89 fold enrichment (6-mer frequency, TF over GST control) with ETV1; 1.85 fold enrichment (6-mer frequency, TF over GST control) with ERF; 1.84 fold enrichment (6-mer frequency, TF over GST control) with ETV3L. Also, the binding signal with ETS2 is 1.95 fold enrichment (6-mer frequency, TF over GST control); in the assay with SPDEF it was 1.79 fold enrichment (6-mer frequency, TF over GST control); with ETV7, 1.8 fold enrichment (6-mer frequency, TF over GST control); in the assay with ELF5 it was 2 fold enrichment (6-mer frequency, TF over GST control); with ETV3 it was 1.76 fold enrichment (6-mer frequency, TF over GST control); with ETV6, 2.02 fold enrichment (6-mer frequency, TF over GST control).
